# From paper PMC7862700, “An all-to-all approach to the identification of sequence-specific readers for epigenetic DNA modifications on cytosine”
# Legend:
# Assay in all cases: DAPPL (digital affinity profiling via proximity ligation, sequencing); 10 mM Tris-HCl pH 7.5, 50 mM NaCl, 1 mM DTT, 4% glycerol, room temperature, 30 min; GST-TFs on glutathione beads, 16-mer random dsDNA library, 0.1% formaldehyde crosslink after washing; high values mean tight binding
# Details in all cases: protein: recombinant; tags: N-terminal GST; dsDNA, one strand shown
# [1] = target: T1, ELK1 (Homo sapiens, UniProt P19419 1-428)
# T1 sequence: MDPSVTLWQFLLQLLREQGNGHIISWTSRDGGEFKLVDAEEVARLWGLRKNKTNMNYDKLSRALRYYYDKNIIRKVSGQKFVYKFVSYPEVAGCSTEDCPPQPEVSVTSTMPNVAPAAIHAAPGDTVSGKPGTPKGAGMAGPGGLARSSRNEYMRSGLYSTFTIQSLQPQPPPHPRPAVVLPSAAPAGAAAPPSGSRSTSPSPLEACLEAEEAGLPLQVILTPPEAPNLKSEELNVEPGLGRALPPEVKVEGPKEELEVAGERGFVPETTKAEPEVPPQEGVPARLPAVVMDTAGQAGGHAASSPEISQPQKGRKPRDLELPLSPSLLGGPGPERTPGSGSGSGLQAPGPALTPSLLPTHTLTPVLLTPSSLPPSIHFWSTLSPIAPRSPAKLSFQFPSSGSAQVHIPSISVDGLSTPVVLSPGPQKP
# Method in brief: (§1)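 Binding signal is each hexamer's read frequency for a factor divided by its frequency in the tag-only sample. The factors were GST-fused human transcription factors from yeast, captured on glutathione beads, DNA-barcoded and pooled with that sample. Pools were incubated with 200 nmole of a random double-stranded 16-mer DNA library in Tris/NaCl/DTT/glycerol buffer at room temperature for 30 min, then washed, crosslinked with 0.1% formaldehyde, proximity-ligated with BsaI/T4 ligase (1 h, 37 °C), PCR-amplified and sequenced on an Illumina NextSeq500.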
# [2] = target: T2, GABPA (Homo sapiens, UniProt Q06546 1-454)
# T2 sequence: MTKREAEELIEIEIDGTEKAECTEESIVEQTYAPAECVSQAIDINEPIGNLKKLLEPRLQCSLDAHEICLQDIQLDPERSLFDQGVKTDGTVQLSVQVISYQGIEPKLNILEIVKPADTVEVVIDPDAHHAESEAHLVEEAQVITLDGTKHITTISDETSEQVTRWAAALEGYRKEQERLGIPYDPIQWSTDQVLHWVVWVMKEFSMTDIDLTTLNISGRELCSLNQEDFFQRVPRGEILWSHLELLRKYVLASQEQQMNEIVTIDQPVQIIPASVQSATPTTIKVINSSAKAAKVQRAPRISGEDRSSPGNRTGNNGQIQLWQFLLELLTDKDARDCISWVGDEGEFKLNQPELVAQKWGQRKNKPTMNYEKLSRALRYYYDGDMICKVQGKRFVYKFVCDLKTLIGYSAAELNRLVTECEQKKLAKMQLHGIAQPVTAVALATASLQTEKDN
# Method in brief: as §1
# [3] = target: T3, ERG (Homo sapiens, UniProt P11308 1-479)
# T3 sequence: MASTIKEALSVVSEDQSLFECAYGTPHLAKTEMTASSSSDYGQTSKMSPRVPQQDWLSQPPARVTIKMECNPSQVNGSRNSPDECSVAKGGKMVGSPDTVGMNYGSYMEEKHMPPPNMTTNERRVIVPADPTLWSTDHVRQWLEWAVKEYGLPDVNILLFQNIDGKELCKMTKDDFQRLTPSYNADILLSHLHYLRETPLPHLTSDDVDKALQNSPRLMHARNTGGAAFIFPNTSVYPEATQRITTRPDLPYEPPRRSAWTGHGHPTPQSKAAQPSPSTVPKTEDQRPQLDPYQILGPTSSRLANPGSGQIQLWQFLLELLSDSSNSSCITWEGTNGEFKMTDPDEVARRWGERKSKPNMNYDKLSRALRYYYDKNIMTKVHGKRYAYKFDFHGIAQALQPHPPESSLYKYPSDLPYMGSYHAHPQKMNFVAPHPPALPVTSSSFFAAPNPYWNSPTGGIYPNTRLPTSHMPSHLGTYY
# Method in brief: as §1
# [4] = target: ELF1 (Homo sapiens, UniProt P32519 1-619)
# ELF1, sequence (P32519 whole entry): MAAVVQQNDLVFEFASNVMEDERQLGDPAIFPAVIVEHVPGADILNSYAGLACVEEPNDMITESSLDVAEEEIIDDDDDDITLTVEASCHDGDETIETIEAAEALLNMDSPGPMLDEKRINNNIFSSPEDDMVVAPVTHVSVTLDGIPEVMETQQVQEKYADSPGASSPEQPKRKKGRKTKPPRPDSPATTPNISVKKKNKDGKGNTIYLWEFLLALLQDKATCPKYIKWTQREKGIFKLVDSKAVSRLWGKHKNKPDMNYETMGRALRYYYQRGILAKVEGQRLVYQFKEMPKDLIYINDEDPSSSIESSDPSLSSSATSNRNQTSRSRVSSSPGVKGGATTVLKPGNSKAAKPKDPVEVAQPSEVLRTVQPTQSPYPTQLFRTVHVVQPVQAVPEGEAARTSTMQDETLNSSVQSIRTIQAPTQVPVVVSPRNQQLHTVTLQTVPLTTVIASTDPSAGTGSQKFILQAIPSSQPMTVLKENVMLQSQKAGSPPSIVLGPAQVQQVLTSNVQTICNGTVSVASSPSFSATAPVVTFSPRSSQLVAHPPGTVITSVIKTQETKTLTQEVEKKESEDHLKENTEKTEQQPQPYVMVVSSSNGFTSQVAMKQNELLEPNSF
# Method in brief: as §1
# [5] = target: T4, EHF (Homo sapiens, UniProt Q9NZC4 1-300)
# T4 sequence: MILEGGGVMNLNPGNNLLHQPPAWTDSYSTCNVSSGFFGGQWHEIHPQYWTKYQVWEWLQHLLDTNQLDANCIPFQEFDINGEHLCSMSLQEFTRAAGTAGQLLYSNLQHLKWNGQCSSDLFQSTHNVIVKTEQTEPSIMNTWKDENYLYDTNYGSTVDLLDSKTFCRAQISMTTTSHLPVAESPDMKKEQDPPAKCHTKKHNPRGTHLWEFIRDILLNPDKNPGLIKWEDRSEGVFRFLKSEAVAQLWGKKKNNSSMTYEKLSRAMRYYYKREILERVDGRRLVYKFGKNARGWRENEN
# Method in brief: as §1
# [6] = target: SPIB (Homo sapiens, UniProt Q01892 1-262)
# SPIB, sequence (Q01892 whole entry): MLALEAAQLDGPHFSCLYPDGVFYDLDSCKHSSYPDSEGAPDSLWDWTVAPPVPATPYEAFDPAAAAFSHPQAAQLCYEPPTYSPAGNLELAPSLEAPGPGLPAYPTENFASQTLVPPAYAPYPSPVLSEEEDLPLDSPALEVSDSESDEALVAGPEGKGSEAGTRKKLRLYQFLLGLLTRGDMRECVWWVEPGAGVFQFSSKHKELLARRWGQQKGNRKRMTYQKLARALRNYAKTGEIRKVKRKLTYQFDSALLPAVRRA
# Method in brief: as §1
# [7] = target: T5, FEV (Homo sapiens, UniProt Q99581 1-238)
# T5 sequence: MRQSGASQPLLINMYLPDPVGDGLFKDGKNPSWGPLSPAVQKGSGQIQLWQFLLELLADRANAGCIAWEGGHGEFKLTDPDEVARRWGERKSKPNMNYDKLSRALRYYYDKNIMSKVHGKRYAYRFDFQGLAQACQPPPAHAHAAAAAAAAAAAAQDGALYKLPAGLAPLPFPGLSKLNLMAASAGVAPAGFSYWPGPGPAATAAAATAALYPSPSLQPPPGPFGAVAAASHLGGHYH
# Method in brief: as §1
# [8] = target: ETV5 (Homo sapiens, UniProt P41161 1-510)
# ETV5, sequence (P41161 whole entry): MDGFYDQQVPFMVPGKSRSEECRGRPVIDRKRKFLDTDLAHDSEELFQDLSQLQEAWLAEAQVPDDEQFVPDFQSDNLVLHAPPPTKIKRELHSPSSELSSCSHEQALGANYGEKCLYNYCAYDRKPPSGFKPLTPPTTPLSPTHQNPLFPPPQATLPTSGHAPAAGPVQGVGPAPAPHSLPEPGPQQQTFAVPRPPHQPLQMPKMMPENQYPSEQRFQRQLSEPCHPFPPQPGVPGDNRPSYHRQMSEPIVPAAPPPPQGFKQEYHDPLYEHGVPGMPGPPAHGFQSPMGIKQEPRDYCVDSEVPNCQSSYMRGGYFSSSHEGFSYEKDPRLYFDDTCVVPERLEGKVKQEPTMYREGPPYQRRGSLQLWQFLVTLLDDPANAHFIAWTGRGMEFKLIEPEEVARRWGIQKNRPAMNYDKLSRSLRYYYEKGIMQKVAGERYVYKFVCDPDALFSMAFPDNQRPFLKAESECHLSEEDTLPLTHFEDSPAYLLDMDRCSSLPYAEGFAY
# Method in brief: as §1
# [9] = target: ELF4 (Homo sapiens, UniProt Q99607 1-663)
# ELF4, sequence (Q99607 whole entry): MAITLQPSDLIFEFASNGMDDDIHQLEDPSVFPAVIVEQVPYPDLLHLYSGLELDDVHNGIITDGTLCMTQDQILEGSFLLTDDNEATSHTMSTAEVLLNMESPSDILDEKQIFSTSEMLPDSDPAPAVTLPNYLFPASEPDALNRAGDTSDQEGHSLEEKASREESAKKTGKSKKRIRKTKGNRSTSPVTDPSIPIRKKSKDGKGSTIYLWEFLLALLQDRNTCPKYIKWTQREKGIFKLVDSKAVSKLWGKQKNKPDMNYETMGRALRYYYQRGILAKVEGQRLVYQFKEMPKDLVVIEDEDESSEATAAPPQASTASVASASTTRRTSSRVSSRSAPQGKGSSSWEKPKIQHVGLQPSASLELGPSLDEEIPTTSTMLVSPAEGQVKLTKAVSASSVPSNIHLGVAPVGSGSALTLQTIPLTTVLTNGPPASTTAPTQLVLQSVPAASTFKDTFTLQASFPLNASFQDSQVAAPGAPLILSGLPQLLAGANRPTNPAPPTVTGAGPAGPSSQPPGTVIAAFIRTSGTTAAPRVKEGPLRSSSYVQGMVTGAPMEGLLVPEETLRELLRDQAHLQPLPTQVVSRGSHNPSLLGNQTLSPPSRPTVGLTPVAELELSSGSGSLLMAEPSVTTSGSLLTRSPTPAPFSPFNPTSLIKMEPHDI
# Method in brief: as §1
# [10] = target: T6, ETV2 (Homo sapiens, UniProt O00321 1-342)
# T6 sequence: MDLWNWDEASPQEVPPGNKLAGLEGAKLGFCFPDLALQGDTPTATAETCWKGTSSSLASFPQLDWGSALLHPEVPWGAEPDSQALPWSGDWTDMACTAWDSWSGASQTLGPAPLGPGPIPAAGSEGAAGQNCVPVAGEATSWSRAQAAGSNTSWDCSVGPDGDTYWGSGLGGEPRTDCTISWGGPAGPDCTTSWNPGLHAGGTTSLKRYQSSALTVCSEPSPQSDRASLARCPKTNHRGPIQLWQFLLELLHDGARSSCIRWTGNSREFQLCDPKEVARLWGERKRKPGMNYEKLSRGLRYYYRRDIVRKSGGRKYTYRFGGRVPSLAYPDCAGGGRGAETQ
# Method in brief: as §1
# [11] = target: T7, ELF3 (Homo sapiens, UniProt P78545 1-371)
# T7 sequence: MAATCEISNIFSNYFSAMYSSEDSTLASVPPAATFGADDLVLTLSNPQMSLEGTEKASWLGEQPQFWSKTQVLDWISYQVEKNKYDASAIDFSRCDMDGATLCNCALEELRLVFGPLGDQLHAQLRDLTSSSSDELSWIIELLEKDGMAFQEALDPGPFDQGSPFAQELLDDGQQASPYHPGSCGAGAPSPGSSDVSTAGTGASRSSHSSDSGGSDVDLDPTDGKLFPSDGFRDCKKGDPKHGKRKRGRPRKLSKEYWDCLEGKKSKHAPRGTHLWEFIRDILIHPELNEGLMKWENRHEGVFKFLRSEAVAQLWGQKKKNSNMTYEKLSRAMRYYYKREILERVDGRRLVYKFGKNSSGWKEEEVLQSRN
# Method in brief: as §1
# [12] = target: ETV1 (Homo sapiens, UniProt P50549 1-477)
# ETV1, sequence (P50549 whole entry): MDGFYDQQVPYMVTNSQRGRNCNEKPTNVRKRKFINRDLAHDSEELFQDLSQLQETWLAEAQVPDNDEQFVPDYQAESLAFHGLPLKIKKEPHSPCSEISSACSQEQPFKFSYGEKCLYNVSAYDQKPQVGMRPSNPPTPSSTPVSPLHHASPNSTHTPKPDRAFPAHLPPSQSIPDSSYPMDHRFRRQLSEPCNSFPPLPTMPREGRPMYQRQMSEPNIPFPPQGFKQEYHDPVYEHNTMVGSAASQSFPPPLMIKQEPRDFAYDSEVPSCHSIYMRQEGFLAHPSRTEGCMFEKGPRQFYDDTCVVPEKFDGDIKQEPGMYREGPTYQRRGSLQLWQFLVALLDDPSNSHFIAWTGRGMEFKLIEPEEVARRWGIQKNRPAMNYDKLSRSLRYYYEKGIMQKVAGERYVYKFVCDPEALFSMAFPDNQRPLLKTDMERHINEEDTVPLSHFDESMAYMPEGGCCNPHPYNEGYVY
# Method in brief: as §1
# [13] = target: T8, ERF (Homo sapiens, UniProt P50548 1-548)
# T8 sequence: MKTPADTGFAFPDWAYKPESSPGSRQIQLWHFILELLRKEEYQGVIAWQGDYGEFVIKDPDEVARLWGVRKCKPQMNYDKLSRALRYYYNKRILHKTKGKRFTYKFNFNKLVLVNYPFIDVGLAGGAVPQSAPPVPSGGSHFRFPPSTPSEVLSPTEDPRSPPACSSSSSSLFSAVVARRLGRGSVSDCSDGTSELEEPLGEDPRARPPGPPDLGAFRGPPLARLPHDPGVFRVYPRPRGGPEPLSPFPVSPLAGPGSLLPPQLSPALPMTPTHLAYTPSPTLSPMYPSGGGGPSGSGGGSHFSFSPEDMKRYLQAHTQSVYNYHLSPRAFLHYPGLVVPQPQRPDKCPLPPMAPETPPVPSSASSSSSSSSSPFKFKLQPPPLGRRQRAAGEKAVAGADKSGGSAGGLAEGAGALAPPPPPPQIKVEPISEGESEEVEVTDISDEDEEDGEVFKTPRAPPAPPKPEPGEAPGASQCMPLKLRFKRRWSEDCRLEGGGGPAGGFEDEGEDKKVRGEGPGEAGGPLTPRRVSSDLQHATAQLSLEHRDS
# Method in brief: as §1
# [14] = target: T9, ETV3L (Homo sapiens, UniProt Q6ZN32 1-361)
# T9 sequence: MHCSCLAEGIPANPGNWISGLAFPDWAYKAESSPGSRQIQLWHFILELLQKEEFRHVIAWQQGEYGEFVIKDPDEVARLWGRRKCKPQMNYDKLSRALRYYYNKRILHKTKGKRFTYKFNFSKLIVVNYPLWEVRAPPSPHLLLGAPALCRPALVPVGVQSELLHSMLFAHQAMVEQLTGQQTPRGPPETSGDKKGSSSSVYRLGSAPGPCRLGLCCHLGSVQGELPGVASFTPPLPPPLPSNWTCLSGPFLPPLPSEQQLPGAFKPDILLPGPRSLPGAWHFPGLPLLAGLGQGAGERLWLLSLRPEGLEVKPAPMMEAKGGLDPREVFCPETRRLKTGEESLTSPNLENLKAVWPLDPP
# Method in brief: as §1
# [15] = target: T10, ETS2 (Homo sapiens, UniProt P15036 1-469)
# T10 sequence: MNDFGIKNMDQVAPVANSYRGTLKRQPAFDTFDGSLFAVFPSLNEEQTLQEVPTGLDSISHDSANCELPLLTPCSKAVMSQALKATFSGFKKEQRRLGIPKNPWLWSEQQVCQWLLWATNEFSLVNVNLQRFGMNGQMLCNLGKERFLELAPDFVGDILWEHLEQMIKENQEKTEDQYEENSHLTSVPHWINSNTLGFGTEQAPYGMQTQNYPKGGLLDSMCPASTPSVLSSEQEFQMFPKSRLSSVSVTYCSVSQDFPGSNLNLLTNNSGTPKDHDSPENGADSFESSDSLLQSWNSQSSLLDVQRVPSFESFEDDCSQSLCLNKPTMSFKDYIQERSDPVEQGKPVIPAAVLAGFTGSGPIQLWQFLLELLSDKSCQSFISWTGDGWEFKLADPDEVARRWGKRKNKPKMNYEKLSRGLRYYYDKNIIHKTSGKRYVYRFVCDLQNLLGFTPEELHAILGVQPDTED
# Method in brief: as §1
# [16] = target: T11, SPDEF (Homo sapiens, UniProt O95238 1-335)
# T11 sequence: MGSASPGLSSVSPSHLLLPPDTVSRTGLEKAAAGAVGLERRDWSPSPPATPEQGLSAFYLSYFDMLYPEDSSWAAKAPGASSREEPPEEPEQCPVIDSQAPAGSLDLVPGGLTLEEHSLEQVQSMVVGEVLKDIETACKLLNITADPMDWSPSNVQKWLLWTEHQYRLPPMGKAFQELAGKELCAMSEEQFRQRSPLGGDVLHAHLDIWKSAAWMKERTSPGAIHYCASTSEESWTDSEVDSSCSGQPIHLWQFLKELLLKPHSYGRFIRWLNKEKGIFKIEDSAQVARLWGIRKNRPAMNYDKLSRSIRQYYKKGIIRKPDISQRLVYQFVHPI
# Method in brief: as §1
# [17] = target: T12, ETV7 (Homo sapiens, UniProt Q9Y603 1-341)
# T12 sequence: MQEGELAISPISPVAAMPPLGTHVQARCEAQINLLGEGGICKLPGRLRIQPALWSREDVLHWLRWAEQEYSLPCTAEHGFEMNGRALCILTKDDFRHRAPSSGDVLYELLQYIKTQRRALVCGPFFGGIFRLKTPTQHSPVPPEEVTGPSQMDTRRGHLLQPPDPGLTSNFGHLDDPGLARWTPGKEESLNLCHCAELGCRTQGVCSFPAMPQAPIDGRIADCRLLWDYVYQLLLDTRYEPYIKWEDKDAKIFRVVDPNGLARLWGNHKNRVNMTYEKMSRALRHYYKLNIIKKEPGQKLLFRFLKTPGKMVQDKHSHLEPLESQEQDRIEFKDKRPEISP
# Method in brief: as §1
# [18] = target: T13, ETV3 (Homo sapiens, UniProt P41162-2 1-143)
# T13 sequence: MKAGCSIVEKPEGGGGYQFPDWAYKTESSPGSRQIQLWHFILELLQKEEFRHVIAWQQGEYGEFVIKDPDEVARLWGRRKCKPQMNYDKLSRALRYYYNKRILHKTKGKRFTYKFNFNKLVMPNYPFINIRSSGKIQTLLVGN
# Method in brief: as §1
# [19] = target: ETV6 (Homo sapiens, UniProt P41212 1-452)
# ETV6, sequence (P41212 whole entry): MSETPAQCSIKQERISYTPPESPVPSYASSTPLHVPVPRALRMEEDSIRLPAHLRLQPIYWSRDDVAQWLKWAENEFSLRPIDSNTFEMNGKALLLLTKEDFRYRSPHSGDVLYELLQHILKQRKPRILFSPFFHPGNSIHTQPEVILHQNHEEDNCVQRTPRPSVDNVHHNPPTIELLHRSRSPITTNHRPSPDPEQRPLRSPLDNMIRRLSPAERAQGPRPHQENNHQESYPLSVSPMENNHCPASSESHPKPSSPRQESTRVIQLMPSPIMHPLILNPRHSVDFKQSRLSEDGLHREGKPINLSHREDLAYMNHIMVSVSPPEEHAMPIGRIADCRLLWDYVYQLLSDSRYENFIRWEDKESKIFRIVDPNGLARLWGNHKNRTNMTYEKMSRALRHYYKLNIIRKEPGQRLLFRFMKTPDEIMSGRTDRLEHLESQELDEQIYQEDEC
# Method in brief: as §1
sequence,measurement,setting,value
AACCGC,binding signal,[1],"1.07 fold enrichment (6-mer frequency, TF over GST control)"
same,binding signal,[2],"1.1 fold enrichment (6-mer frequency, TF over GST control)"
same,binding signal,[3],"1.09 fold enrichment (6-mer frequency, TF over GST control)"
same,binding signal,[4],"1.11 fold enrichment (6-mer frequency, TF over GST control)"
same,binding signal,[5],"1.18 fold enrichment (6-mer frequency, TF over GST control)"
same,binding signal,[6],"1.12 fold enrichment (6-mer frequency, TF over GST control)"
same,binding signal,[7],"1.09 fold enrichment (6-mer frequency, TF over GST control)"
same,binding signal,[8],"1.09 fold enrichment (6-mer frequency, TF over GST control)"
same,binding signal,[9],"1.12 fold enrichment (6-mer frequency, TF over GST control)"
same,binding signal,[10],"1.12 fold enrichment (6-mer frequency, TF over GST control)"
same,binding signal,[11],"1.1 fold enrichment (6-mer frequency, TF over GST control)"
same,binding signal,[12],"1.02 fold enrichment (6-mer frequency, TF over GST control)"
same,binding signal,[13],"1.08 fold enrichment (6-mer frequency, TF over GST control)"
same,binding signal,[14],"1.08 fold enrichment (6-mer frequency, TF over GST control)"
same,binding signal,[15],"1.1 fold enrichment (6-mer frequency, TF over GST control)"
same,binding signal,[16],"1.11 fold enrichment (6-mer frequency, TF over GST control)"
same,binding signal,[17],"1.07 fold enrichment (6-mer frequency, TF over GST control)"
same,binding signal,[18],"1.08 fold enrichment (6-mer frequency, TF over GST control)"
same,binding signal,[19],"1.19 fold enrichment (6-mer frequency, TF over GST control)"
